# Data reported in paper PMC7862700, “An all-to-all approach to the identification of sequence-specific readers for epigenetic DNA modifications on cytosine”.
# Assays:
# Experiment in all cases: DAPPL (digital affinity profiling via proximity ligation, sequencing); 10 mM Tris-HCl pH 7.5, 50 mM NaCl, 1 mM DTT, 4% glycerol, room temperature, 30 min; GST-TFs on glutathione beads, 16-mer random dsDNA library, 0.1% formaldehyde crosslink after washing; high values mean tight binding
# FEV = target: T1, FEV (Homo sapiens, UniProt Q99581 1-238); settings: protein: recombinant; tags: N-terminal GST; dsDNA, one strand shown
# T1 sequence: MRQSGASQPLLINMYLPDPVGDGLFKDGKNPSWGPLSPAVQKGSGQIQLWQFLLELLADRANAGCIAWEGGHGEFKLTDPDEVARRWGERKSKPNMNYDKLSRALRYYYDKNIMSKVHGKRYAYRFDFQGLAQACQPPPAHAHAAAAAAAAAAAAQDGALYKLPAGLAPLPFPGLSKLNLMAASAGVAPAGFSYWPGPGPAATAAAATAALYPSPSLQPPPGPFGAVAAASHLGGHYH
# Outline: (§1)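 Beads coated with glutathione captured GST-fused human transcription factors that had been expressed in yeast, and the factors were then given DNA barcodes and pooled with a tag-only sample. The pools were incubated with 200 nmole of a random double-stranded 16-mer DNA library in Tris/NaCl/DTT/glycerol buffer for 30 min at room temperature, washed, crosslinked with 0.1% formaldehyde and proximity-ligated with BsaI/T4 ligase at 37 °C for 1 h. PCR amplification and Illumina NextSeq500 sequencing came last. Binding signal is each hexamer's read frequency for a factor divided by its frequency for the tag-only sample.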
# ETV5 = ETV5 (Homo sapiens, UniProt P41161 1-510); settings: protein: recombinant; tags: N-terminal GST; dsDNA, one strand shown
# Outline: as §1
# HSF1 = HSF1 (Homo sapiens, UniProt Q00613 1-529); settings: protein: recombinant; tags: N-terminal GST; chain copies: 3; dsDNA, one strand shown
# Outline: as §1
# SPIC = target: T2, SPIC (Homo sapiens, UniProt Q8N5J4 1-248); settings: protein: recombinant; tags: N-terminal GST; dsDNA, one strand shown
# T2 sequence: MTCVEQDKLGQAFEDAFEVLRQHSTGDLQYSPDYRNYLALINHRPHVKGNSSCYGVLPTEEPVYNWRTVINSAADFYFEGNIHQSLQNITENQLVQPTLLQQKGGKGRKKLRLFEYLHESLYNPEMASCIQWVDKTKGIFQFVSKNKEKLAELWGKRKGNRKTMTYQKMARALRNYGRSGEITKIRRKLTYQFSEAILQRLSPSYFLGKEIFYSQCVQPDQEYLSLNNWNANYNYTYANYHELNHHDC
# Outline: as §1
# ELF4 = ELF4 (Homo sapiens, UniProt Q99607 1-663); settings: protein: recombinant; tags: N-terminal GST; dsDNA, one strand shown
# Outline: as §1
# ELK4 = target: T3, ELK4 (Homo sapiens, UniProt P28324-2 1-405); settings: protein: recombinant; tags: N-terminal GST; dsDNA, one strand shown
# T3 sequence: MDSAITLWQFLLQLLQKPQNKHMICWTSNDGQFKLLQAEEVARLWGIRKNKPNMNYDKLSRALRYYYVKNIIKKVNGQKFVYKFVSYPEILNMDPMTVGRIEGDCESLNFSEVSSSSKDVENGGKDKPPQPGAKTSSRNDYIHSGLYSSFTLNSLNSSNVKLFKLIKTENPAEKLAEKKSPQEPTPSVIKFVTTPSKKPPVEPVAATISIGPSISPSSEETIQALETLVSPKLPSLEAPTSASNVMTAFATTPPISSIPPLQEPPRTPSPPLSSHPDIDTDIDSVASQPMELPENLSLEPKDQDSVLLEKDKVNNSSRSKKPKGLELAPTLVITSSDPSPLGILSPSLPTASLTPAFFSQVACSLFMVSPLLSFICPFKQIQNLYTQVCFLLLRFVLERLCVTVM
# Outline: as §1
# ETV2 = target: T4, ETV2 (Homo sapiens, UniProt O00321 1-342); settings: protein: recombinant; tags: N-terminal GST; dsDNA, one strand shown
# T4 sequence: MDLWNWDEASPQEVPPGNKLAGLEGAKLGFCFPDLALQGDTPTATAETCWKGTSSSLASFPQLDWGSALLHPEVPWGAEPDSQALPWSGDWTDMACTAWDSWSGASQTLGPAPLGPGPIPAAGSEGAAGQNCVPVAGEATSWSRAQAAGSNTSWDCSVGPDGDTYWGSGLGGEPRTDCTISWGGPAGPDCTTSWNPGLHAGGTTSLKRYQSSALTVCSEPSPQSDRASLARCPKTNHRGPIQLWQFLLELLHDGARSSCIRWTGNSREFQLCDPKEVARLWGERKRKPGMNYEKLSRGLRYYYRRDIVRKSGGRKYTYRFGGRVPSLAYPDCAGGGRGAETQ
# Outline: as §1
# ELF3 = target: T5, ELF3 (Homo sapiens, UniProt P78545 1-371); settings: protein: recombinant; tags: N-terminal GST; dsDNA, one strand shown
# T5 sequence: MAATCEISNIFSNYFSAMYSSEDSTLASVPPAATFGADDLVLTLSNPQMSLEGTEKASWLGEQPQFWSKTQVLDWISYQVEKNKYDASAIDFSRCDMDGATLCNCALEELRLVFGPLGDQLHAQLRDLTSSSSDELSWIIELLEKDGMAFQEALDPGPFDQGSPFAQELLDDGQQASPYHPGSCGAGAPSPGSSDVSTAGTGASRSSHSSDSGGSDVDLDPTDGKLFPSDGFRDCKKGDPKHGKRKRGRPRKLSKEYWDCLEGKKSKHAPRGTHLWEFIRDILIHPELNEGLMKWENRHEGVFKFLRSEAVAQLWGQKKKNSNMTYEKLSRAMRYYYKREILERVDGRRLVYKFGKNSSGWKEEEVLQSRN
# Outline: as §1
# CRX = CRX (Homo sapiens, UniProt O43186 1-299); settings: protein: recombinant; tags: N-terminal GST; dsDNA, one strand shown
# Outline: as §1
# ETV1 = ETV1 (Homo sapiens, UniProt P50549 1-477); settings: protein: recombinant; tags: N-terminal GST; dsDNA, one strand shown
# Outline: as §1
# ELF4, sequence (Q99607 whole entry): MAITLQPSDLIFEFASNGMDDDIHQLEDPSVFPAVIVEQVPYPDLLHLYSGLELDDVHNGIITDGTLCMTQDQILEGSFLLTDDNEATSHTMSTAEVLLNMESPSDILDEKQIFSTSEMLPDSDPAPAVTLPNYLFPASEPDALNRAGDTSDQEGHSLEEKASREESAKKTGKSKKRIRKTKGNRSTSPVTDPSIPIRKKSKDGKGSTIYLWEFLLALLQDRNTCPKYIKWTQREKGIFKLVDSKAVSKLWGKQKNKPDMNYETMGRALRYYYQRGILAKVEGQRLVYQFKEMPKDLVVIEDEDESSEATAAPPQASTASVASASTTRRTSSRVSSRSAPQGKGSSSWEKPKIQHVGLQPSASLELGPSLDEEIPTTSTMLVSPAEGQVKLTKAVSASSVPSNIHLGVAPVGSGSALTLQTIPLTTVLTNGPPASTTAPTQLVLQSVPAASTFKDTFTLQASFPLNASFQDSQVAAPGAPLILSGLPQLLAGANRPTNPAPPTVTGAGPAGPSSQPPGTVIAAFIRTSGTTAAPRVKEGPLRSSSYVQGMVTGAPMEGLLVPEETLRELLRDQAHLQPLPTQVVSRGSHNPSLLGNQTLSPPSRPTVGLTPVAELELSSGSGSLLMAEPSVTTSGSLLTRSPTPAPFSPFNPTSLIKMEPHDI
# HSF1, sequence (Q00613 whole entry): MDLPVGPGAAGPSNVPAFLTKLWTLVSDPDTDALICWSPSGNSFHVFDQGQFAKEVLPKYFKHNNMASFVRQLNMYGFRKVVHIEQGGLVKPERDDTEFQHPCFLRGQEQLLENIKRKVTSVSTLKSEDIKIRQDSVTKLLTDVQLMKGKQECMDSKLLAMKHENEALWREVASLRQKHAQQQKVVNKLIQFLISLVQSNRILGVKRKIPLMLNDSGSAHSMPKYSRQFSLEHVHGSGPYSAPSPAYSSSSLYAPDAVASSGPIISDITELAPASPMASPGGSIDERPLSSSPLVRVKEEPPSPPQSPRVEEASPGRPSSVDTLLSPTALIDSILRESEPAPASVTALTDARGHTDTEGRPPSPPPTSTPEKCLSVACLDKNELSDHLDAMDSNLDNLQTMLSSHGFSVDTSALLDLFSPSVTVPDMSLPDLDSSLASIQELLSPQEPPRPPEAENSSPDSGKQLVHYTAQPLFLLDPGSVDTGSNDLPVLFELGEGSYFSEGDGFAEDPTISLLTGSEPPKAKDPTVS
# ETV1, sequence (P50549 whole entry): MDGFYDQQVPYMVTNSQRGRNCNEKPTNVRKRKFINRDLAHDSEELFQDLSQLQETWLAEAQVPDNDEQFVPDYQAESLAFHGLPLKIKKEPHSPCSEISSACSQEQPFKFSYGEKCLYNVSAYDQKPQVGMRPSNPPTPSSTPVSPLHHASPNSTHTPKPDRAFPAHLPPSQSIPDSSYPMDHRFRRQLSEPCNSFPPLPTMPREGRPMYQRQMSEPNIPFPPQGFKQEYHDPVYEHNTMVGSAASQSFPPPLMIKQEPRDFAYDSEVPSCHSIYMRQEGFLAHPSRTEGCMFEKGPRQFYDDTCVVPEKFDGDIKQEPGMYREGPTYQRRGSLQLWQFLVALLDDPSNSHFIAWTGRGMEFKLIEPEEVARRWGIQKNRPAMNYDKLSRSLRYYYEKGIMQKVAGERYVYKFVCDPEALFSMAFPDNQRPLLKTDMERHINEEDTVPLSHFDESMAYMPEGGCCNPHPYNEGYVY
# ETV5, sequence (P41161 whole entry): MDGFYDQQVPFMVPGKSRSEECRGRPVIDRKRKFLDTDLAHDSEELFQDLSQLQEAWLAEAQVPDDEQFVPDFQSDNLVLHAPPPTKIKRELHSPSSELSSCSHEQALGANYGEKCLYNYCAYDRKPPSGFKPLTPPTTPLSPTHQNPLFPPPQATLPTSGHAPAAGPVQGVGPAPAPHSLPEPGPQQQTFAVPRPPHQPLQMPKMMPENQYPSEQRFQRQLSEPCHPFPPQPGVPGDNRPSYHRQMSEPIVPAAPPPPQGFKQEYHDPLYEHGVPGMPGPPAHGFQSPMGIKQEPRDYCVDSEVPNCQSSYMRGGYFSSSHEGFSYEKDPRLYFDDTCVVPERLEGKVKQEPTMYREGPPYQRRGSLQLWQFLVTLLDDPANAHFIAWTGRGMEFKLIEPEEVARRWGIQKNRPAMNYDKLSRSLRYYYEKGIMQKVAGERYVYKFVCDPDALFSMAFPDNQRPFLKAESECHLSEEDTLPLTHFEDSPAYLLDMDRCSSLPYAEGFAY
# CRX, sequence (O43186 whole entry): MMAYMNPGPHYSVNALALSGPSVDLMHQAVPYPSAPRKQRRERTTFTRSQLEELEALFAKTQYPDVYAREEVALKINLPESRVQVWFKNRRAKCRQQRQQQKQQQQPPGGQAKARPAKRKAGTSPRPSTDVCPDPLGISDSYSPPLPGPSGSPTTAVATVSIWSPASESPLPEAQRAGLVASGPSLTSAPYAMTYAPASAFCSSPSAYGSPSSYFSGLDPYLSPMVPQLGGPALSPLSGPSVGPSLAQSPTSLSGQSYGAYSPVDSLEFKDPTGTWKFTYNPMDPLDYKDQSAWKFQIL
sequence,measurement,setting,value
TAATCA,binding signal,FEV,"1.13 fold enrichment (6-mer frequency, TF over GST control)"
same,binding signal,ETV5,"1.18 fold enrichment (6-mer frequency, TF over GST control)"
same,binding signal,HSF1,"1.64 fold enrichment (6-mer frequency, TF over GST control)"
same,binding signal,SPIC,"1.26 fold enrichment (6-mer frequency, TF over GST control)"
same,binding signal,ELF4,"1.11 fold enrichment (6-mer frequency, TF over GST control)"
same,binding signal,ELK4,"1.32 fold enrichment (6-mer frequency, TF over GST control)"
same,binding signal,ETV2,"1.27 fold enrichment (6-mer frequency, TF over GST control)"
same,binding signal,ELF3,"1.18 fold enrichment (6-mer frequency, TF over GST control)"
same,binding signal,CRX,"2.51 fold enrichment (6-mer frequency, TF over GST control)"
same,binding signal,ETV1,"1.14 fold enrichment (6-mer frequency, TF over GST control)"
